Assay outcomes from PubChem BioAssay.
Compounds with a hit are over-represented: about 10% of the library has one in this group of screens.
HP1b chromo inh – HTS for Inhibitors of HP1-beta Chromodomain Interactions with Methylated Histone Tails | Chromobox protein homolog 1 (Homo sapiens), P83916 | AlphaScreen HP1-beta / biotin-H3K9me3 peptide binding | Potency, µM (doses to about 114 µM), inactives show top-dose activity change, negative = inhibition, hits mostly inhibitors | hit rate 0.56% among 390,000 | AID 540317, 2011; note: nearly all actives have a fitted effect of over 70% in size
Target sequence (P83916 whole entry, looked up): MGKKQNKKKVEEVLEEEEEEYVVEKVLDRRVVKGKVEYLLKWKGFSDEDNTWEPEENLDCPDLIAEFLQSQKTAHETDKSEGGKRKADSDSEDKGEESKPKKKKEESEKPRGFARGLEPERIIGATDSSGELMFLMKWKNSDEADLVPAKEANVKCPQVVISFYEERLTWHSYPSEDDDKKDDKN
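Compound inhibition of the preformed complex between 50 nM HP1-beta and 50 nM biotinylated H3K9me3 peptide was read by AlphaScreen. Buffer was PBS pH 7.4 with 0.01% Tween-20. Incubations ran 30 min at room temperature, with 10 ug/mL donor/acceptor beads.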
JMJD2A Tudor – qHTS Assay for Inhibitors of JMJD2A-Tudor Domain; Lysine-specific demethylase 4A (Homo sapiens), O75164; AlphaScreen JMJD2A-Tudor / H3K4me3 peptide binding; AID 504339, 2011; Potency, µM (series often up to 114 µM), without a hit: top-dose activity change, negative = inhibition, hits mostly inhibitors; hit rate 4.4% among 390,000; note: % is set by controls: 0 for no effect and ±100 for the full control effect; nearly all actives have a fitted effect of over 50% in size
BAZ2B inh – qHTS Assay for Inhibitors of BAZ2B; AlphaScreen BAZ2B-H3K14Ac peptide displacement; hit rate 4.4% among 360,000; Potency, µM (titrated, usually from 114 µM), inactives show at the highest dose activity change, negative = inhibition, most hits filed as inhibitors; AID 504333, 2011; note: % is set by controls: 0 for no effect and ±100 for the full control effect; nearly all actives have a fitted effect of over 60% in size
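Inhibition is scored as reduced AlphaScreen emission. The BAZ2B/b-H3(5-23)K14Ac complex (50 nM each) in PBS pH 7.4, 0.01% Tween-20 meets compound (up to 110 uM) for 30 min at RT before bead addition.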
G9a inh – qHTS Assay for Inhibitors of Histone Lysine Methyltransferase G9a. G9a H3K9 monomethylation, AlphaScreen, 2 h. Histone-lysine N-methyltransferase EHMT2 (Homo sapiens), Q96KQ7. Potency, µM (doses to about 102 µM), for the others: at the top dose activity, negative = inhibition, most hits filed as inhibitors. hit rate 8.8% among 350,000; note: % is set by controls: 0 for no effect and ±100 for the full control effect; nearly all actives have a fitted effect of over 75% in size
Target sequence (Q96KQ7 913-1193 limits assumed): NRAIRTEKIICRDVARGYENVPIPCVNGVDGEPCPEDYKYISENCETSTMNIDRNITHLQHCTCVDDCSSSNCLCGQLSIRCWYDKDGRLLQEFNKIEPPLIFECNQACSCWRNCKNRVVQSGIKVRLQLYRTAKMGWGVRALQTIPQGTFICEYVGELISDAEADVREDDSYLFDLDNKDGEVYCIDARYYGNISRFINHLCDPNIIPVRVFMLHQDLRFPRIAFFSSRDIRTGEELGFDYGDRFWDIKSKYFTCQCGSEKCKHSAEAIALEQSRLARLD
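Methyltransferase reactions run at room temperature for 2 h (20 nM enzyme, 500 nM biotin-H3K9 peptide, 20 uM SAM) after a 15 min compound preincubation; product detected by AlphaScreen beads and anti-H3K9me1 antibody.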
GLS inhibitor – qHTS for Inhibitors of Glutaminase (GLS). Glutaminase kidney isoform, mitochondrial (Homo sapiens), O94925. GLS enzymatic activity, qHTS titration. Potency, µM (doses to about 45.5 µM), without a hit: top-dose activity change, negative = inhibition, actives largely listed as inhibitors. hit rate 0.21% among 410,000. AID 624170, 2012; note: % is set by controls: 0 for no effect and ±100 for the full control effect
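hKGA in 45 mM KH2PO4 (pH 8.2), 0.02% Tween-20 with compound, then 1mM L-Glutamine (stock as added) plus glutamate oxidase/HRP/Amplex red coupling mix. Fluorescence read initially and after 30 min at RT; signal change reflects glutamate formation.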
* marks the source's active call; other numbers are inactive results; ? = inconclusive; nt = not tested or not shown; [ ] = remark or other dose. Calls come from the whole dose curve; as a rule, active = well fitted curve in the direction sought with a large enough effect; inconclusive = small, poorly fitted or top-dose-only effect, or another doubt; inactive = no such curve, though single readings can be large; an effect the other way counts as inactive or inconclusive. Potency is the fitted concentration of half-maximal effect.

SMILES	HP1b chromo inh	JMJD2A Tudor	BAZ2B inh	G9a inh	GLS inhibitor
O=C(O)c1cccc(NC(=S)NC(=O)c2ccc(-c3ccccc3)cc2)c1	15.7%	-3.5%	-36.4%	35.5µM*	-2.5%
COc1ccccc1OCCn1c(=S)[nH]c2ccccc21	0.6%	?	0.9%	8.91µM*	22.6%
c1ccc2c(c1)CCN(Cc1nnnn1Cc1ccc3c(c1)OCO3)C2	18.4%	-31.2%	-0.5%	-3.4%[59 µM]	8.6%
CCN1CCCC1CNCc1ccccc1OCc1ccc(F)cc1 (stereo not given)	30.1%	-30.9%	-31.0%	56.2µM*	0.0%
CCOC(=O)c1cccnc1SC(CC)C(=O)N1CCOCC1 (stereo not given)	8.5%	-6.4%	2.7%	-38.9%	3.6%
Fc1ccccc1COc1ccc(Br)cc1CNCC1CCCO1 (stereo not given)	42.7%	-5.0%	?	nt	-0.5%
COC(=O)/C=c1\sc2ncnn2c1=O	?	20µM*	10.7%	3.16µM*	-11.8%
COc1ccc(-c2cc(-c3ccccc3)nc(SCC(=O)Nc3ccccc3C)c2C#N)cc1	-12.2%	-11.2%	-14.1%	12.6µM*	0.5%
C=CCn1c(SCC(=O)c2c(C)[nH]c3ccccc23)nnc1-c1ccncc1	25.3%	1.5%[11.4 µM]	3.3%	50.1µM*	-4.0%
CCn1c(-c2cc(-c3ccc(C)cc3)nc3ccccc23)n[nH]c1=S	-16.3%	-33.3%	?	8.91µM*	5.3%
COc1ccc(C(=O)Nc2cc3c(cc2N2CCCC2)n(C)c(=O)c(=O)n3C)cc1OC	18.3%	-25.0%	-36.0%	?	-0.2%
O=C(O)c1ccc(/C=N/Nc2ccc(C(F)(F)F)cn2)cc1	-2.5%	-22.7%	-20.2%	-9.5%	13.8%
Cc1nc2cc(C(=O)NC3CCCCCC3)ccc2n1-c1ccc(Br)cc1	17.8%	-23.2%	2.3%	1.0%[59 µM]	-10.3%
NC(=O)c1ccc2c(=O)n3c(-c4cc(Cl)c(N)c(Cl)c4)csc3nc2c1	75.5%	70.8µM*	?	?	-14.9%
Cc1ccc(N=C2NC(=O)/C(=C/C=C/c3ccco3)S2)cc1	?	35.5µM*	15.8µM*	11.2µM*	-10.2%
ClCc1nnc(-c2ccccc2)o1	27.2%	0.3%	-12.1%	-0.1%[59 µM]	15.6%
COc1cc(/C=N/Nc2ccc(F)cc2F)cc(OC)c1O	?	79.4µM*	?	1.58µM*	18.7%
Cc1cccc(NC(=S)NC(=O)c2ccc(-c3ccccc3)cc2)n1	16.6%	-17.6%	-13.6%	-0.9%	-10.1%
O=C(Cn1cnc([N+](=O)[O-])n1)c1ccc(O)c(O)c1	17.7%	?	79.4µM*	8.91µM*	-6.3%
O=C1CC(c2ccco2)CC(O)=C1C=Nc1cc(Cl)cc(Cl)c1 (stereo not given)	-18.6%	?	?	10µM*	12.1%
Cc1ccc(-n2c(N)c(C(=O)N3CCCCC3)sc2=S)cc1	15.8µM*	?	?	8.91µM*	-14.7%
CCc1nnc(NS(=O)(=O)c2ccc(N=Cc3c(C)[nH]n(-c4cccc(Cl)c4)c3=O)cc2)s1	-7.9%	?	?	-50.9%	-3.2%
O=C(NCc1ccccc1)C1c2ccccc2OCC(=O)N1CC(F)(F)F (stereo not given)	nt	nt	nt	nt	6.3%
Cc1csc(NC(=O)CSc2ccc([N+](=O)[O-])cn2)n1	31.5%	-26.6%	-31.2%	50.1µM*	2.7%
O=C(CN1C(=O)S/C(=C\c2ccc(F)cc2)C1=O)NCCCn1ccnc1	41.8%	-22.9%	?	17.7%	1.9%
SMILES	HP1b chromo inh	JMJD2A Tudor	BAZ2B inh	G9a inh	GLS inhibitor
CC(C)C(=O)NC(c1cccs1)c1cc([N+](=O)[O-])c2cccnc2c1O (stereo not given)	-0.1%	15.8µM*	5.01µM*	14.1µM*	7.9%
COc1cc2c(-c3ccccc3Cl)nc3c(c(C)nn3-c3ccccc3)c2cc1OC	80.7%	35.6%	19.5%	46.5%[59 µM]	5.7%
S=c1[nH]nc(-c2ccco2)n1/N=C/C(Cl)=C/c1ccccc1	?	?	?	4.47µM*	-4.4%
CC1CCc2c(sc(NC(=O)COc3ccccc3C(C)(C)C)c2C#N)C1 (stereo not given)	-5.1%	-19.0%	1.0%	10µM*	-14.2%
COc1cccc(C2=NOC(C(=O)N3CCc4ccccc4C3)C2)c1 (stereo not given)	36.4%	-12.0%	10.9%	7.94µM*	-1.6%
CN(CC(=O)Nc1ccc(F)c(F)c1F)C(=O)CN1C(=O)NC2(CCCC2)C1=O	-11.6%	-10.5%	0.2%	-4.9%	-3.8%
CCOc1ccc(NC(=O)c2cccc(-n3cccc3)c2)cc1S(=O)(=O)N1CCOCC1	nt	nt	5.01µM*	-7.5%[2.33 µM]	nt
COc1ccccc1C(=O)NC(=O)CSc1nc(C)cs1	28.1%	-4.1%	-0.2%	50.1µM*	-0.1%
O=C(Nc1cc(=O)[nH]c2ncnn12)c1ccccc1	25.1%	-19.5%	-30.2%	3.2%[59 µM]	-21.2%
N#Cc1ccc(N2CCCC2C(=O)O)c([N+](=O)[O-])c1 (stereo not given)	29.7%	-12.2%	?	nt	-0.2%
COc1ccc(C(=O)COC(=O)c2ccccc2NS(=O)(=O)c2ccc(O)c([N+](=O)[O-])c2)cc1	-28.9%	?	56.2µM*	?	4.0%
COc1ccc(C(=O)NC(=S)NNC(=O)c2ccc(O)cc2)cc1[N+](=O)[O-]	6.1%	-18.4%	5.8%	31.6µM*	-14.0%
Cn1c(=O)oc2cc(S(=O)(=O)NCc3cccnc3)ccc21	3.3%	-4.6%	-4.8%	nt	0.0%
Cc1ccc2c(c1)c1nnc(SCC(=O)NC3CC3)nc1n2C	nt	nt	-15.1%	22.1%	nt
N#CC1(c2cccc(Br)c2)C(=O)Nc2ccccc21 (stereo not given)	19.8%[57 µM]	2.2%	nt	nt	0.0%
COc1cc(C(=O)NCCOc2cc(C)ccc2C(C)C)cc(OC)c1OC	50.2%	-15.2%	-10.4%	2.9%	12.2%
CCC(Sc1nc2ncnc(N)c2[nH]1)C(=O)O (stereo not given)	35.4%	-6.0%	-22.5%	39.8µM*	-8.2%
CCCCC1(CC(=O)OCC)C(=O)N(c2ccccc2)N(c2ccccc2)C1=O	35.1%	0.7%	8.5%	25.1%[59 µM]	17.2%
COc1ccc(OCc2cccc(C(=O)Nc3ccc(CN4CCCCC4)cc3)c2)cc1	-20.5%	?	?	?	-6.4%
COC(=O)Nc1ccc(S(=O)(=O)N2CCCCCC2)cc1	20.1%	-11.5%	-1.8%	-13.7%[59 µM]	-8.9%
C#CCOCCOCCOCCNc1nc(N2CCOCC2)nc(N2CCN(C(=O)[C@H](CCCN=C(N)N)n3cc(C(N)[C@@H](C)CC)nn3)CC2)n1 (stereo not given in full)	28.4%	-19.7%	nt	nt	-0.4%
Cc1ccc2c(c1)c(C)c(C)n2CC(O)Cn1nc(C)c(Br)c1C (stereo not given)	-35.5%	50.1µM*	44.7µM*	?	-8.5%
Cc1cc(C)nc(N/N=C/c2ccco2)n1	36.4%	-7.4%	9.4%	39.1%[12.7 µM]	-0.5%
